The results in this text go back to PubChem BioAssay (NCI).

The panel holds about 79,000 compounds, 15% with a hit somewhere; the sample as a whole holds those more often. A number with no mark means an inactive call. Activity calls are given as the source filed them. No stated cut-off is given here; in the data, active means growth inhibition above about 70%; inactive means the rest.

Assay [1] in a line: NCI Yeast Anticancer Drug Screen. Data for the rad50 strain (AID 155).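 Further: 0% = growth of vehicle-only cultures of the same strain.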 The following applies: S. cerevisiae rad50 strain growth inhibition, stronger effect = higher value. Summed up: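 A DNA repair-deficient yeast mutant serves as the test organism; compound-induced growth inhibition is calculated against vehicle-treated cells.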
Assay [2] in a line: NCI Yeast Anticancer Drug Screen. Data for the mec2-1 strain (AID 157). The following applies: S. cerevisiae mec2-1 strain, stronger effect = higher value. Summed up: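 Strain: mec2-1 (DNA repair/cell cycle alteration). Compound exposure, then growth measured; inhibition expressed relative to vehicle.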
Assay [3] can be described thus: NCI Yeast Anticancer Drug Screen. Data for the sgs1 mgt1 strain (AID 161).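 Further: 0% = growth of cultures given vehicle only.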 The following applies: S. cerevisiae sgs1 mgt1 strain, stronger effect = higher value. The gist of the method: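 Mutant yeast exposed to compound; growth scored against vehicle-only wells.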
A short description of assay [4]: NCI Yeast Anticancer Drug Screen. Data for the cln2 rad14 strain (AID 165).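 Further: 0% = growth equal to vehicle treated cultures.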 The following applies: S. cerevisiae cln2 rad14 strain, stronger effect = higher value. The gist of the method: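 Compounds are applied to the cln2 rad14 yeast strain, and growth is then compared with that of vehicle-treated cultures to give inhibition.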
Assay [5] is described as follows: NCI Yeast Anticancer Drug Screen. Data for the bub3 strain (AID 167). The note with it: S. cerevisiae bub3 mutant strain, stronger effect = higher value. The gist of the method: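 Inhibition values come from growth of compound-treated mutant yeast normalised to vehicle-treated controls.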
A short description of assay [6]: NCI Yeast Anticancer Drug Screen. Data for the mlh1 rad18 strain (AID 175). The note with it: S. cerevisiae mlh1 rad18 strain growth inhibition, stronger effect = higher value. The gist of the method:
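Read-out is yeast growth inhibition, calculated against vehicle-only controls. The compound was applied to a strain engineered with DNA damage repair alterations.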

The mark [7] stands for this setting: at 5.0 µM (retest, dose inferred, filed as 0.5).
Setting [8] is: at 50.0 µM (retest, dose inferred, filed as 5.0).

On to `O=[N+]([O-])/C=C/c1ccccc1`, for which the growth inhibition is 94% (active) in assay [1] (setting [7]); 99% (active) in assay [1] (setting [8]); 98% (active) in assay [1] (at 50.0 µM); 85% (active) in assay [2] (setting [7]); 100% (active) in assay [2] (setting [8]); 99.2% (active) in assay [2] (at 50.0 µM). For the same molecule, the growth inhibition in assay [3] (setting [7]) is 62%; in assay [3] (setting [8]), 99% (active); in assay [3] (at 50.0 µM), 98% (active); in assay [4] (setting [7]), 64%; in assay [4] (setting [8]) it was 100% (active); in assay [4] (at 50.0 µM) it was 98.3% (active). Also, the growth inhibition was 85% (active) in assay [5] (setting [7]); 99% (active) in assay [5] (setting [8]); 96.4% (active) in assay [5] (at 50.0 µM); 71% (active) in assay [6] (setting [7]); 100% (active) in assay [6] (setting [8]); 98.1% (active) in assay [6] (at 50.0 µM).

In the case of `CCOP(=O)(Cc1cccc2ccccc12)OCC`, the growth inhibition in assay [1] (setting [7]) was 5%; in assay [1] (setting [8]), 13%; in assay [1] (at 50.0 µM), 4.65%; in assay [2] (setting [7]), 5%; in assay [2] (setting [8]), -6%; in assay [2] (at 50.0 µM) it was -7.95%. The growth inhibition was 4% in assay [3] (setting [7]); 17% in assay [3] (setting [8]); 13.4% in assay [3] (at 50.0 µM); 2% in assay [4] (setting [7]); 14% in assay [4] (setting [8]); 2.1% in assay [4] (at 50.0 µM). Also, the growth inhibition in assay [5] (setting [7]) was 14%; in assay [5] (setting [8]) it was 2%; in assay [5] (at 50.0 µM), 19.9%; in assay [6] (setting [7]) it was 17%; in assay [6] (setting [8]), 29%; in assay [6] (at 50.0 µM), -3.35%.

As for `CCC[CH2][Sn]1([CH2]CCC)[O]C(c2ccccn2)S(=O)(=O)[O]1` (configuration not stated), the growth inhibition was 19% in assay [1] (setting [7]); 19% in assay [1] (setting [8]); 90.2% (active) in assay [1] (at 50.0 µM); 12% in assay [2] (setting [7]); 12% in assay [2] (setting [8]); 91.2% (active) in assay [2] (at 50.0 µM). Also, the growth inhibition in assay [3] (setting [7]) was 18%; in assay [3] (setting [8]) it was 18%; in assay [3] (at 50.0 µM), 90.1% (active); in assay [4] (setting [7]) it was 5%; in assay [4] (setting [8]), 5%; in assay [4] (at 50.0 µM), 90.5% (active). Moreover, the growth inhibition in assay [5] (setting [7]) is 1%; in assay [5] (setting [8]), 1%; in assay [5] (at 50.0 µM), 91.3% (active); in assay [6] (setting [7]) it was 10%; in assay [6] (setting [8]) it was 10%; in assay [6] (at 50.0 µM) it was 88.3% (active).

For `[Cl][Hg][Cl].c1ccc(CSc2ccccc2)cc1`, the growth inhibition was 99% (active) in assay [1] (setting [7]); 99% (active) in assay [1] (setting [8]); 99% (active) in assay [1] (at 50.0 µM); 100% (active) in assay [2] (setting [7]); 100% (active) in assay [2] (setting [8]); 99.7% (active) in assay [2] (at 50.0 µM). In addition, the growth inhibition is 100% (active) in assay [3] (setting [7]); 99% (active) in assay [3] (setting [8]); 99.3% (active) in assay [3] (at 50.0 µM); 99% (active) in assay [4] (setting [7]); 99% (active) in assay [4] (setting [8]); 99.4% (active) in assay [4] (at 50.0 µM). Also, the growth inhibition is 99% (active) in assay [5] (setting [7]); 99% (active) in assay [5] (setting [8]); 99.2% (active) in assay [5] (at 50.0 µM); 99% (active) in assay [6] (setting [7]); 99% (active) in assay [6] (setting [8]); 99.5% (active) in assay [6] (at 50.0 µM).

Regarding `CCCCCCC1CCC2CCCC(C)N12` (configuration not stated), the growth inhibition in assay [1] (setting [7]) was -5%; in assay [1] (setting [8]), 67%; in assay [1] (at 50.0 µM), 85.3% (active); in assay [2] (setting [7]), -4%; in assay [2] (setting [8]), 25%; in assay [2] (at 50.0 µM), 70.8% (active). The growth inhibition in assay [3] (setting [7]) was 10%; in assay [3] (setting [8]), 68%; in assay [3] (at 50.0 µM) it was 88.2% (active); in assay [4] (setting [7]), 14%; in assay [4] (setting [8]), 43%; in assay [4] (at 50.0 µM) it was 71.1% (active). Besides, the growth inhibition in assay [5] (setting [7]) is -19%; in assay [5] (setting [8]) it was 74% (active); in assay [5] (at 50.0 µM), 89% (active); in assay [6] (setting [7]), 2%; in assay [6] (setting [8]), 57%; in assay [6] (at 50.0 µM) it was 74.9% (active).

As for `CCc1ccc([O-])c(C=NCCCN(C)CCCN=Cc2cc(C)ccc2[O-])c1.[Co+3].[N-]=[N+]=[N-]`, the growth inhibition in assay [1] (setting [7]) is -10%; in assay [1] (setting [8]), 7%; in assay [1] (at 50.0 µM), 22.1%; in assay [2] (setting [7]), -8%; in assay [2] (setting [8]), 15%; in assay [2] (at 50.0 µM) it was -12.9%. Also, the growth inhibition was -4% in assay [3] (setting [7]); 6% in assay [3] (setting [8]); 50.5% in assay [3] (at 50.0 µM); -20% in assay [4] (setting [7]); 0% in assay [4] (setting [8]); -34.5% in assay [4] (at 50.0 µM). Further, the growth inhibition in assay [5] (setting [7]) was 1%; in assay [5] (setting [8]), 8%; in assay [5] (at 50.0 µM) it was -11.2%; in assay [6] (setting [7]) it was -4%; in assay [6] (setting [8]) it was -7%; in assay [6] (at 50.0 µM), 0.85%.

`Cc1cn(CC2C=CC(CS[As](C)C)O2)c(=O)[nH]c1=O` (configuration not stated): the growth inhibition in assay [1] (setting [7]) is 7%; in assay [1] (setting [8]), 75% (active); in assay [1] (at 50.0 µM) it was 69.7%; in assay [2] (setting [7]), 1%; in assay [2] (setting [8]) it was 83% (active); in assay [2] (at 50.0 µM) it was 92.2% (active). The growth inhibition in assay [3] (setting [7]) was 4%; in assay [3] (setting [8]), 98% (active); in assay [3] (at 50.0 µM), 94.8% (active); in assay [4] (setting [7]), 0%; in assay [4] (setting [8]), 95% (active); in assay [4] (at 50.0 µM) it was 72% (active). The growth inhibition is 0% in assay [5] (setting [7]); 45% in assay [5] (setting [8]); 53% in assay [5] (at 50.0 µM); -1% in assay [6] (setting [7]); 84% (active) in assay [6] (setting [8]); 99.1% (active) in assay [6] (at 50.0 µM).

On to `O=C(Cl)c1ccccn1`, for which the growth inhibition in assay [1] (setting [7]) was 6%; in assay [1] (setting [8]) it was 98% (active); in assay [1] (at 50.0 µM), 99.5% (active); in assay [2] (setting [7]), 7%; in assay [2] (setting [8]), 99% (active); in assay [2] (at 50.0 µM), 99.5% (active). For the same molecule, the growth inhibition was 7% in assay [3] (setting [7]); 99% (active) in assay [3] (setting [8]); 77.8% (active) in assay [3] (at 50.0 µM); 6% in assay [4] (setting [7]); 99% (active) in assay [4] (setting [8]); 99.3% (active) in assay [4] (at 50.0 µM). The growth inhibition in assay [5] (setting [7]) was 4%; in assay [5] (setting [8]), 99% (active); in assay [5] (at 50.0 µM), 99.3% (active); in assay [6] (setting [7]), 1%; in assay [6] (setting [8]), 99% (active); in assay [6] (at 50.0 µM), 99.5% (active).

With `ClCCN(CCCl)B(N(CCCl)CCCl)N(CCCl)CCCl`, the growth inhibition was -1% in assay [1] (setting [7]); -6% in assay [1] (setting [8]); 98.8% (active) in assay [1] (at 50.0 µM); -23% in assay [2] (setting [7]); 0% in assay [2] (setting [8]); 99.3% (active) in assay [2] (at 50.0 µM). The growth inhibition is -11% in assay [3] (setting [7]); 10% in assay [3] (setting [8]); 99.1% (active) in assay [3] (at 50.0 µM); 0% in assay [4] (setting [7]); -2% in assay [4] (setting [8]); 99.2% (active) in assay [4] (at 50.0 µM). In addition, the growth inhibition in assay [5] (setting [7]) was 3%; in assay [5] (setting [8]), -6%; in assay [5] (at 50.0 µM), 98.8% (active); in assay [6] (setting [7]), -13%; in assay [6] (setting [8]), -26%; in assay [6] (at 50.0 µM), 99.3% (active).
